Screens deposited in PubChem BioAssay by National Center for Advancing Translational Sciences (NCATS).
A selection: hits, their analogues and other compounds. The true share with any hit is near 18%.
Six1-Eya2 blk = inhibitors of human Six1/Eya2 interaction; Q15475+O00167; AlphaScreen GST-Six1/His-Eya2 binding, biochemical; active compounds read low; activity change, % (no concentration beside the values); hit rate 0.56% among 360,000; AID 651725; in the data active means activity change below about -65%; inconclusive means mostly about -30% to -63%
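GST-Six1 + His-Eya2 (5X stock: 250/500 nM); Tris pH 8.0, 300 mM NaCl, 0.05% BSA, 0.02% Tween 20; GSH donor/Ni acceptor beads; 1 h 37 °C dark; AlphaScreen readout.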
TDP1 cell noCPT = qHTS for Inhibitors of human tyrosyl-DNA phosphodiesterase 1 (TDP1): qHTS in cells in absence of CPT | AID 686978, 2013 | Potency, µM (titrated, usually from 46.2 µM), inactives show at the top dose activity change, negative = growth inhibition, actives largely listed as inhibitors | DT40 Tdp1-/- hTDP1 cells, no CPT, ATP luminescence, 48 h | hit rate 15% among 420,000; further: potency means the concentration at half of the fitted maximal effect; nearly all actives have a fitted effect of over 55% in size
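Camptothecin absent (DMSO only). Human TDP1-complemented DT40 knockout cells, 400 cells/well, 37 °C for minimum 48 hr; ATP measured via CellTiter-Glo, 30 min dark incubation, luminescence.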
TDP1 block = inhibitors of human tyrosyl-DNA phosphodiesterase TDP1; recombinant TDP1, AlphaScreen DNA substrate cleavage; AID 485290; hit rate 0.28% among 350,000; Potency, µM (doses to about 130 µM), without a hit: at the top dose activity change, negative = inhibition, actives largely listed as inhibitors; Q9NUW8; further: potency means the concentration at half of the fitted maximal effect; nearly all actives have a fitted effect of over 40% in size
Target sequence (Q9NUW8 whole entry, looked up): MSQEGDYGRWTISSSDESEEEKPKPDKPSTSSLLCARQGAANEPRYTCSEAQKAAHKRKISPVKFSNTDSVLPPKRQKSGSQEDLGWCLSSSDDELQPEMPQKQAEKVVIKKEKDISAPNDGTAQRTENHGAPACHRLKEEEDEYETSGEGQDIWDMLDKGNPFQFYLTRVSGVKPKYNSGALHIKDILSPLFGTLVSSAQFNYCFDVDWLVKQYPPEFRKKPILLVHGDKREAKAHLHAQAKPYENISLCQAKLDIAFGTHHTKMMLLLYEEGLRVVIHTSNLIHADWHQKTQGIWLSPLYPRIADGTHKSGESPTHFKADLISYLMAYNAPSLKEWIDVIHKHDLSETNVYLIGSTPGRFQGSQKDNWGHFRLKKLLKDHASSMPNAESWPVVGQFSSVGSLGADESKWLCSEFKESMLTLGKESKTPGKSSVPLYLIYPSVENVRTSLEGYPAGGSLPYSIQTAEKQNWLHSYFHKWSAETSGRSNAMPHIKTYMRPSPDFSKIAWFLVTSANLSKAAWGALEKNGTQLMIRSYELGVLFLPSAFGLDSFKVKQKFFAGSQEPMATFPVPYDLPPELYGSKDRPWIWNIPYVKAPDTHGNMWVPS
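E. coli-derived human Tdp1, 1 nM final. Cpd preinc 15 min RT; substrate 15 nM final, 5 min RT; AS bead mix 10 ug/ml final, 10 min RT. Signal loss = tyrosine-FITC cleavage. No-enzyme wells = max signal.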
IL-1B inflam inh = inflammasome signaling inhibition, IL-1 beta readout; THP-1 LPS/ATP IL-1B secretion, AlphaLISA, 16 h; active compounds read low; activity change, % at 57.5 µM; hit rate 4.7% among 360,000; AID 743279; in the data active means activity change below about -50%; inconclusive means mostly about -30% to -49%
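THP-1 cells pretreated 1 hr with compounds (up to 57.5 uM final), then stimulated with LPS (250 ng/mL final) plus ATP (1.25 mM final); secreted IL-1B measured by AlphaLISA after 16 hr, decreased signal indicating inhibition.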
CtBP-E1A blk = blocks the CtBP interaction with E1A; AlphaScreen GST-E1A/His-CtBP binding, 1536-well; active compounds read low; activity change, % (no concentration beside the values); hit rate 0.49% among 340,000; in the data active means activity change below about -65%; inconclusive means mostly about -30% to -63%
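AlphaScreen with 125 nM GST-E1A and 125 nM His-CtBP (5X stocks) in Tris pH 8.0, 300 mM NaCl, BSA, Tween 20, TCEP. Compounds preincubated 2 h at 37 deg C, then glutathione donor/nickel acceptor beads added for 1 h at 37 deg C in dark.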
TDP1 cell CPT = DT40-hTDP1 cell growth loss with CPT | AID 686979 | chicken DT40 Tdp1-/-;hTDP1 cells + 20 nM CPT, ATP luminescence, 48 h | hit rate 12% among 420,000 | Potency, µM (doses to about 46.2 µM), without a hit: at the highest dose activity change, negative = growth inhibition, most hits filed as inhibitors; further: potency means the concentration at half of the fitted maximal effect; nearly all actives have a fitted effect of over 55% in size
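Chicken DT40 Tdp1-/- cells stably complemented with human TDP1 were seeded at 400 cells/well in medium containing 20 nM camptothecin, exposed to pin-transferred compounds, and grown at 37 °C for at least 48 hr. Viability was read as ATP luminescence.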
* hit, by the source's call; ? = inconclusive; / = not tested or not shown; [ ] = remark or other dose. Unless noted, the call rests on the fitted dose curve; in most records, active means well fitted curve in the direction sought with a large enough effect; inconclusive means small, poorly fitted or top-dose-only effect, or another doubt; inactive means no such curve, though single readings can be large; an effect the other way counts as inactive or inconclusive. On the % scale 0 is the no-effect control and ±100 the full control effect.

SMILES | Six1-Eya2 blk | TDP1 cell noCPT | TDP1 block | IL-1B inflam inh | CtBP-E1A blk | TDP1 cell CPT
CCOC(=O)N/N=C\c1ccc([N+](=O)[O-])s1 | 6 | 23µM* | 2% | -1 | 5 | 16µM*
CCc1ccc(NC(=O)CSc2nc3n[nH]c(C)c3c(=N)n2-c2cccc(OC)c2)cc1 | ? | 26µM* | 6% | -19 | ? | 18µM*
CCC(C)Sc1ccc([C@@H]2[C@@H]3C(=O)N(C)C(=O)[C@@H]3[C@]3(C(=O)OC)CCCCN23)cc1OC (some centres not stated) | -4 | 18µM* | -2% | 0 | -1 | ?
CC(=O)c1cccc(-n2nnnc2SCC(=O)Nc2ccccc2N2CCCCC2)c1 | -2 | 23µM* | -2% | -17 | -5 | ?
CC(=O)N1c2c(cc(Br)cc2S(=O)(=O)Nc2ccccc2C)CC1C (configuration not stated) | / | ? | 3% | / | / | ?
CC(C)c1nn2c(=O)cc(CSc3ccccc3NC(=O)c3ccccc3F)nc2s1 | -1 | -25% | 6% | 10 | -6 | ?
O=C1Nc2ccc(Br)cc2C1(O)c1ccccc1 (configuration not stated) | 20 | 0% | / | 42 | 3 | 3%
O=S(=O)(c1ccc(S(=O)(=O)N2CCN(C/C=C/c3ccccc3)CC2)cc1)N1CCCC1 | 0 | 12µM* | 4% | 13 | 3 | ?
COc1cccc(NC(=O)CN(C)C(=O)c2ccc(N3CCOCC3)c([N+](=O)[O-])c2)c1 | 2 | -4% | / | 44 | -12 | -2%
C/C(CC(C)(C)C1CCCCC1)=N\NC(N)=S | -14 | 3.3µM* | 4% | -102* | -11 | 4.1µM*
Cc1ccc(S(=O)(=O)N2CCN(C(=O)CCC(=O)Nc3ccc(F)cc3F)CC2)cc1 | 0 | -12% | 0% | ? | 2 | -26%
O=C1NC(=O)N2CCSC2(Cc2ccccc2)N1 (configuration not stated) | -8 | -21% | / | -19 | 5 | ?
O=C1N[C@H](Cc2ccccc2)COC(=O)[C@@H](Cc2ccc(F)cc2)CC/C=C/C[C@H]1CC(=O)N(CCO)Cc1ccccc1 | -8 | ? | 2% | ? | -3 | 18µM*
O=C(NNC(=O)c1ccccc1O)c1ccc(S(=O)(=O)Nc2ccccc2F)cc1 | -26 | ? | / | 70 | -24 | ?
COc1ccc2[nH]c3c(c2c1)CCN1C(=O)C(CC(=O)NCc2ccco2)C[C@H](C(=O)N2CCOCC2)[C@@]31C (some centres not stated) | -7 | -3% | 1%[56.1 µM] | 30 | -3 | 1%
CCc1ccc(-c2csc(NC(=O)C3CC(=O)N(c4ccc5c(c4)OCCO5)C3)n2)cc1 (configuration not stated) | ? | 16µM* | 3% | 1 | 17 | 16µM*
COc1ccccc1NS(=O)(=O)c1cccc(NC(=O)Cc2cccs2)c1 | 6 | 26µM* | 1% | -4 | -11 | ?
CN(C(=O)c1ccc2c(Cl)c3c(nc2c1)CCC3)c1ccccc1F | / | 29µM* | 9% | / | / | -17%
O=C(OCc1nnc(-c2ccccc2)o1)C1CC(=O)N(CCc2ccccc2)C1 (configuration not stated) | -4 | ? | -5% | 0 | 0 | 0%
COc1cc(-c2nnc(SCCOc3ccc(C)c(Cl)c3)o2)cc(OC)c1OC | / | ? | 0% | / | / | ?
COc1ccc2c(c1)CC/C(=C\c1ccc(OC)c(Cn3nc(C)cc3C)c1)C2=O | -12 | 18µM* | / | 13 | -15 | 16µM*
COc1cc(/C=C(\C#N)C(N)=O)cc(CSc2nc3ccccc3s2)c1O | / | 15µM* | 15% | / | / | 15µM*
O=C(CSc1nc2nc(-c3cccs3)cc(C(F)(F)F)c2c(=O)[nH]1)Nc1ccc(F)c(F)c1 | -9 | 4.1µM* | -4% | 0 | 0 | 6.5µM*
CCCCCCCC(=O)N/N=C(\C)c1ccc(O)cc1O | -18 | ? | 1% | 31 | -2 | ?
CC(C)(C)c1ccc(C(=O)N2CCC(c3noc(-c4ccc(S(=O)(=O)N5CCCC5)cc4)n3)CC2)cc1 | / | 18µM* | -7% | / | / | 21µM*
SMILES | Six1-Eya2 blk | TDP1 cell noCPT | TDP1 block | IL-1B inflam inh | CtBP-E1A blk | TDP1 cell CPT
CCCCCCN1C[C@@H](n2cc(COC(=O)c3ccccc3)nn2)[C@H](O)C[C@@H]1c1ccc(Cl)cc1 | 3 | 21µM* | / | -17 | 1 | 13µM*
c1ccc2nc(N3CCN(Cc4ccc5c(c4)OCO5)CC3)cnc2c1 | 11 | ? | -3% | -7 | -4 | -1%
Cc1cc(/C=C2\C(=O)NN(c3ccccc3)C2=O)c(C)n1-c1ccccc1O | 6 | 15µM* | / | 0 | / | ?
CCC(=O)N1CCc2cc(Br)cc(S(=O)(=O)NCCN3CCCCC3CC)c21 (configuration not stated) | -3 | -1% | -4% | 3 | -3 | -11%
Cc1ccc(Cn2c(C(=O)O)c(CNCc3ccc(C)o3)c3ccc(C)cc32)cc1 | / | ? | 10% | / | / | ?
CCOc1ccc(CCNC(=O)c2cn(CC)c3ccc(S(=O)(=O)N4CCc5ccccc5C4)cc3c2=O)cc1OCC | / | 12µM* | 5% | / | / | 18µM*
CSc1ncc2c(n1)-c1cc(C)ccc1SC2 | 1 | 5.2µM* | -5% | -12 | -10 | 2.6µM*
NC(=O)c1nsc(C(=O)N(CC(=O)NCc2ccco2)c2ccccc2F)c1N | 12 | ? | 0% | -14 | -17 | ?
CN(c1ccc(OCC(=O)Nc2ccccc2C(=O)O)cc1)S(=O)(=O)c1ccc(Cl)cc1 | -17 | -28% | -2% | 3 | -11 | -20%
CC(c1nnnn1C1CCCCC1)N(Cc1ccccc1)Cc1cccnc1 (configuration not stated) | -4 | ? | -2% | 5 | 1 | ?
Cc1ccc(-c2noc(CN(C(=O)COc3cc(C)cc(C)c3C)C(C)C)n2)cc1 | / | ? | 1% | / | / | 23µM*
Cc1ccc(C(=O)c2no[n+]([O-])c2C(=O)c2ccc(C)cc2)cc1 | -4 | 5.8µM* | 8% | -91* | -5 | 2.9µM*
